The supplement of paper PMC8007513
Structures can show the parent of a compound that is named as a salt. ± gives the standard error. About 75 (6%) of roughly 1,300 compounds showed an effect of 50% or more. The entries come from a sample that favours strong results as a whole.

System: Trichoderma virens ATCC 9645
Experiment: growth yield (OD600) relative to untreated control; higher = less growth inhibition
Details: compound concentration: 100 uM
Method in brief: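 Trichoderma virens ATCC 9645 spores from 7-day potato dextrose agar plates were suspended in potato dextrose broth at 15,000 spores ml^−1. Aliquots of 100 μl with library compounds at 100 μM final, with or without a co-applied biocide at 200 ng ml^−1, were grown in 96-well plates at 30 °C. OD600 was read at 40 h and 72 h on a BioTek EL800. Growth is expressed relative to the control without either agent, as means of duplicate screens.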

| Structure (SMILES) | growth yield (40 h) | growth yield (72 h) |
| --- | --- | --- |
| CCOC(=O)[C@H](CCc1ccccc1)N[C@H]1CCc2ccccc2N(CC(=O)O)C1=O [Benazepril hydrochloride] | 104 ± 3.5% | 105 ± 2.1% |
| N=C(N)N/N=C/c1c(Cl)cccc1Cl [Guanabenz acetate] | 91.5 ± 1.9% | 90.7 ± 3.2% |
| O=C1c2cccc3c2[C@H](CCC3)CN1[C@@H]1CN2CCC1CC2 [Palonosetron hydrochloride] | 103 ± 6% | 99 ± 4.2% |
| CCCSc1ccc2[nH]c(NC(=O)OC)nc2c1 [Albendazole] | 73.2 ± 3.6% | 84.3 ± 5.5% |
| O=C1c2c(O)cccc2Cc2cccc(O)c21 [Anthralin] | 96.7 ± 3.6% | 89.5 ± 2.8% |
| COC(=O)[C@H](c1ccccc1Cl)N1CCc2sccc2C1 [Clopidogrel] | 76.9 ± 1.6% | 82 ± 1.1% |
| Cc1noc(NS(=O)(=O)c2ccc(N)cc2)c1C [Sulfisoxazole] | 87.4% | 96.2 ± 1.8% |
| Cc1cc(NS(=O)(=O)c2ccc(N)cc2)no1 [Sulfamethoxazole] | 40 ± 4.8% | 82.9 ± 2.1% |
| Clc1cc(Cl)c(OCC#CI)cc1Cl [Haloprogin] | 6.04 ± 1.6% | 5.14 ± 0.73% |
| C=C1C[C@H]2[C@@H]3C=C(C)C4=CC(=O)CC[C@]4(C)[C@H]3CC[C@]2(C)[C@@]1(OC(C)=O)C(C)=O [Melengestrol acetate] | 96.6 ± 1.6% | 94.5 ± 2.4% |
| N=C(N=C(N)N)N1CCOCC1 [Moroxidine hydrochloride] | 106 ± 4.3% | 104 ± 1.9% |
| CNCC(O)c1ccc(OC(=O)C(C)(C)C)c(OC(=O)C(C)(C)C)c1 (stereo not drawn) [Dipivefrin hydrochloride] | 99.28 ± 0.79% | 100.2 ± 0.94% |
| O=C(O)Cc1cc(I)c(Oc2ccc(O)c(I)c2)c(I)c1 [Tiratricol, 3,3',5-triiodothyroacetic acid] | 28.9 ± 16% | 46.6 ± 17% |
| OCCN1C[C@H](O)[C@@H](O)[C@H](O)[C@H]1CO [Miglitol] | 101 ± 3% | 103 ± 3.1% |
| Clc1ccc(C(Cn2ccnc2)OCc2csc3c(Cl)cccc23)c(Cl)c1 (stereo not drawn) [Sertaconazole nitrate] | 3.81% | 2.73% |
| Cc1cc(C2CCCCC2)n(O)c(=O)c1 [Ciclopirox ethanolamine] | 1.27 ± 1.3% | 1.15 ± 1.1% |
| CN1CC2c3ccccc3Oc3ccc(Cl)cc3C2C1 (stereo not drawn) [Asenapine maleate] | 100 ± 1.3% | 106 ± 1.3% |

| Structure (SMILES) | growth yield (40 h) | growth yield (72 h) |
| --- | --- | --- |
| Cc1cccc(C)c1NC(=O)CN1CCN(CCCC(c2ccc(F)cc2)c2ccc(F)cc2)CC1 [Lidoflazine] | 95.6 ± 1.3% | 114 ± 3% |
| Cc1c(N(C)CS(=O)(=O)O)c(=O)n(-c2ccccc2)n1C [Dipyrone] | 91.7 ± 4.6% | 85.68 ± 0.73% |
| CCN[C@H]1C[C@H](C)S(=O)(=O)c2sc(S(N)(=O)=O)cc21 [Dorzolamide hydrochloride] | 99.3 ± 5.6% | 92.7 ± 6.7% |
| C=CCOC(Cn1ccnc1)c1ccc(Cl)cc1Cl (stereo not drawn) [Enilconazole] | 3.49% | 3.04 ± 0.32% |
| CCN(CC)CCNc1ccc(CO)c2sc3ccccc3c(=O)c12 [Hycanthone] | 118 ± 4.1% | 114.7 ± 0.63% |
| CC(C)(C(=O)c1cccnc1)c1cccnc1 [Metyrapone] | 91 ± 3% | 88.4 ± 2.6% |
| COc1ccc(-c2ccc3cc(C(=O)O)ccc3c2)cc1C12CC3CC(CC(C3)C1)C2 [Adapalene] | 107 ± 1.9% | 106.6 ± 0.84% |
| C[C@@H](O)[C@H]1C(=O)N2C(C(=O)O)=C(SCCNC=N)C[C@H]12 [Imipenem] | 103 ± 2.2% | 104 ± 2.2% |
| O=c1oc2ccccc2c(O)c1Cc1c(O)c2ccccc2oc1=O [Dicumarol] | 94 ± 0.95% | 92.4 ± 0.94% |
| NC(N)=Nc1nc(CSCC/C(N)=N/S(N)(=O)=O)cs1 [Famotidine] | 103 ± 1.9% | 101 ± 1.3% |
| CN(C)CCCN1c2ccccc2Sc2ccc(C(F)(F)F)cc21 [Triflupromazine hydrochloride] | 74.66 ± 0.32% | 92.1 ± 2.1% |
| CCN(CC)CCOC(=O)C1(c2ccc([N+](=O)[O-])cc2)CCCC1 [Nitrocaramiphen hydrochloride] | 101% | 103.3 ± 0.52% |
| CCC(=O)[C@@]1(C)[C@H](C)C[C@H]2[C@@H]3CCC4=CC(=O)C=C[C@]4(C)[C@H]3[C@@H](O)C[C@@]21C [Rimexolone] | 112 ± 14% | 106 ± 8.3% |
| CC(=O)CC(c1ccccc1)c1c(O)c2ccccc2oc1=O (stereo not drawn) [Warfarin] | 90.9 ± 3.5% | 89.1 ± 4% |
| CC(=O)N[C@@H](CC(=O)N[C@@H](CCC(=O)O)C(=O)O)C(=O)O [Spaglumic acid] | 101 ± 3.5% | 99.5 ± 1.4% |
| CC(=O)Nc1c(I)c(C(=O)N[C@H]2C(O)O[C@H](CO)[C@@H](O)[C@@H]2O)c(I)c(N(C)C(C)=O)c1I (stereo partly drawn) [Metrizamide] | 102 ± 13% | 105 ± 12% |
| CCCC(=O)Nc1ncnc2c1ncn2[C@@H]1O[C@@H]2COP(=O)(O)O[C@H]2[C@H]1OC(=O)CCC [Bucladesine sodium salt] | 97.69 ± 0.79% | 97.75 ± 0.42% |
